High-throughput results as filed in PubChem BioAssay.
Sampled rows, rich in hits. Any-hit rate of the full collection: about 21%.
Shiga inhibitor: Shiga toxin inhibition; hit rate 9.2% among 290,000; AID 2315; inhibition, % at 38.7 µM; Vero cells, Shiga toxin protein synthesis inhibition reporter; in the data active means inhibition mostly above about 28%, no sharp cut-off; inactive means mostly below about 43%; further: 0% is about no effect
Pf growth 48h: inhibits P. falciparum growth in the first generation, 48 h. hit rate 5.9% among 310,000. P. falciparum luciferase growth in erythrocytes, 48 h. AID 504832. Potency, µM (titrated, usually from 28.7 µM), for inactives: at the highest dose activity change, negative = inhibition, most hits filed as inhibitors; further: potency means the concentration at half of the fitted maximal effect; on the % scale 0 is the no-effect control and ±100 the full control effect
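Luciferase-expressing parasites in RBCs, 2% Hct / 0.1% parasitemia final; RPMI 1640 + 0.5% Albumax; 37 C, 5% CO2, one generation; luminescence read-out, lower signal = inhibition.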
HCMV antiviral: human cytomegalovirus inhibition; HFF cells, HCMV-luciferase reporter, 72 h; active compounds read low; activity change, negative = inhibition, % at 57.5 µM; hit rate 4.5% among 410,000; AID 1259415; in the data active means activity change below about -60%; inconclusive means no clear call, values can overlap the other calls; inactive means above about -39%; further: on the % scale 0 is the no-effect control and ±100 the full control effect
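Inhibition of viral replication was scored as loss of reporter luminescence in HFFs infected with HCMV-luciferase (MOI 1 PFU/cell) for 72 h; compounds tested at 2 doses, normalized to buffer and Salinomycin controls.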
HCV inh: HCV inhibition; Potency, µM (series often up to 41.8 µM), without a hit: at the highest dose activity change, negative = inhibition, usual class: inhibitors; hit rate 3.4% among 340,000; Huh7.5.1 HCVcc-Cre infection, luciferase reporter, 44 h; further: potency means the concentration at half of the fitted maximal effect; on the % scale 0 is the no-effect control and ±100 the full control effect
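A cell-based infection assay in which seeded cells (1,000 per well) receive test compound after 4 h, are inoculated with HCVcc-Cre at approximately 0.5 moi, and are incubated 44 h before luminescence detection.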
CHX counter: counter-screen for Shiga toxin inhibitors: cycloheximide protein synthesis inhibition | cell reporter, cycloheximide protein synthesis inhibition counterscreen | max response, % | hit rate 12% among 300,000; in the data active means max response mostly above about 13%, no sharp cut-off; inactive means mostly below about 14%; further: read at 38.3 µM for the half of the compounds with a filed dose; 0% is about no effect
Pf growth 96h: P. falciparum growth inhibition at 96 hours; P. falciparum luciferase reporter growth, 96 h; Potency, µM (top dose mostly 28.7 µM), for the others: at the top dose activity change, negative = inhibition, hits mostly inhibitors; hit rate 6.9% among 320,000; further: potency means the concentration at half of the fitted maximal effect; on the % scale 0 is the no-effect control and ±100 the full control effect
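Erythrocytes infected with luciferase-expressing P. falciparum were dispensed at 2% hematocrit and 0.05% parasitemia (final), then incubated with compounds 96 hours at 37 C in 5% CO2. Luminescence after detection reagent addition reported growth.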
Numbers without * were called inactive; ? = inconclusive; / = no result shown; [ ] = remark or other dose. Unless noted, the call rests on the fitted dose curve; in most records, active means well fitted inhibition curve with a large enough effect; inconclusive means small, poorly fitted or top-dose-only effect, or another doubt; inactive means no such curve, though single readings can be large or run the other way.

SMILES	Shiga inhibitor	Pf growth 48h	HCMV antiviral	HCV inh	CHX counter	Pf growth 96h
Cc1ccc([N+](=O)[O-])cc1N	5	18%	39	4%	3	51%
CC(=O)c1ccc(NC(=O)CSCCO)cc1	81*	12%	99	?	21*	/
ClCC1=Nc2cccc3cccc(c23)N1	9	4.1µM*	/	/	-2	4.7µM*
CC1CCC(NS(=O)(=O)c2ccc(N3CCCC3=O)cc2)CC1 (centres undefined)	-4	-2%	0	-3%	-3	13%
Cc1ccc(S(=O)(=O)NCC2CCC(C(=O)NCCCN3CCCC3=O)CC2)cc1 (centres undefined)	-5	0%	-62*	20%	-9	-7%
COc1ccc(NC(=O)CCNS(=O)(=O)c2ccc3c(c2)CCN3C(=O)C2CC2)cc1Cl	/	/	-18	/	/	/
CCOC(=O)c1ccc(NC(=O)C2C3CCCCC32)cc1 (centres undefined)	103*	-22%	6	?	43*	-163%
C/C(=N\NC(=O)c1cccc([N+](=O)[O-])c1)c1cccc(NC(=O)C2CC2)c1	14	-2%	-11	?	17*	16%
O=S(=O)(c1ccc(F)cc1)N1CCN(c2ncccn2)CC1	-1	2.1µM*	-33	16%	-2	4%
Cc1ccc(-n2ncc3c(=O)n(CC(=O)N4CCN(C(=O)c5ccco5)CC4)cnc32)cc1	/	1%	-12	16%	/	?
O=C(C1=C[C@@H](c2ccc(Br)cc2)C[C@@H](OCc2ccc(CO)cc2)O1)N1CCN(Cc2ccc3c(c2)OCO3)CC1	-19	?	/	?	-2	15µM*
CCOc1cc(/C=N/NC(N)=S)cc(Br)c1OCc1ccccc1C	-22	13µM*	/	11µM*	2	/
COc1cccc(CN2CCC(CO)(CC3CCCCO3)CC2)c1 (centres undefined)	-11	-20%	29	3%	2	9.3µM*
OC1(C#CCN2CCCC2)c2ccccc2-c2ccccc21	-9	12µM*	32	12%	1	?
COc1ccc(Cl)cc1NC(=O)Cc1c(F)cccc1Cl	-8	?	24	?	-3	5.9µM*
Cc1nn(C)c(C)c1S(=O)(=O)N(CC(=O)NCCCN1CCC(C)CC1)c1ccc(C(C)C)cc1	2	?	-37	14%	-3	33%
O=C(O)CCc1ccc(-c2cccs2)n1NC(=O)c1ccco1	-5	8%	4	3%	-2	10µM*
CN(Cc1cccs1)C(=O)CCc1c[nH]c2ccccc12	60	7%	-22	-15%	16*	30%
COc1ccccc1OCCCn1cc(C#N)c2ccccc21	34*	36%	29	?	27*	/
COc1ccc(N=Cc2c(O)n(C)c(=O)n(C)c2=O)cc1	29	29%	-26	10%	25	44%
CN(Cc1ccccc1)C(=O)Cn1c(=O)oc2cc(S(=O)(=O)NCc3ccccc3)ccc21	-6	/	-71*	14µM*	-1	-2%
CCOc1ccc(CCNC(=O)c2cn(C)c3ccc(S(=O)(=O)N4CCCCCC4)cc3c2=O)cc1OCC	/	/	1	/	/	/
Cc1cc(C)nc(NS(=O)(=O)c2ccc(N)cc2)n1	-4	-26%	-66*	-7%[8.37 µM]	-9	-3%
Cc1ccc(CNC(=O)C2CCCN(S(=O)(=O)c3cccc4nsnc34)C2)cc1 (centres undefined)	/	/	2	/	/	/
Cc1ccc(CN2C3=NCCCN3c3ccccc32)cc1	-4	12µM*	-2	?	-5	?
SMILES	Shiga inhibitor	Pf growth 48h	HCMV antiviral	HCV inh	CHX counter	Pf growth 96h
Cc1ccc(N2C(=O)CCSC23C(=O)N(Cc2ccccc2)c2ccccc23)cc1F (centres undefined)	/	/	0	/	/	/
CNc1nc(-c2ccc3c(c2)CCN3C(=O)c2cccc(F)c2)cs1	59*	-4%	-10	11µM*	44*	-38%
Cc1ccc(-c2csc(N)n2)cc1	/	/	-33	-4%	/	/
Cc1nn(C(C)C(=O)O)c(=O)c2ccccc12 (centres undefined)	-7	29%	-40	5%	6	9.3µM*
COc1ccc(C(C)(C)C)cc1NC(=O)CSc1ncn[nH]1	/	?	-25	?	/	?
C/C(=N\NC(=O)c1cc(-c2ccccc2C)nc2ccccc12)c1cccnc1	-14	1.9µM*	?	6%	-4	?
COc1ccccc1CN1CC(C(=O)NCc2ccc(SC)cc2)CCC1=O (centres undefined)	-4	-2%	-6	-17%	9	?
O=C(c1ccncc1)N1c2ccccc2Sc2ccccc21	-15	-7%	-26	?	-12	11%
CCc1cccc(NC(=O)c2ccc(NC(=O)N3CCSc4ncccc43)cc2)c1	/	/	0	/	/	/
COc1ccc(CC(=O)Oc2ccc(C)cc2Br)cc1S(=O)(=O)N1CCOCC1	/	9%	-27	5%	/	47%
Cc1cc(C)cc(N2C(=O)CSC23C(=O)N(Cc2c(F)cccc2Cl)c2ccccc23)c1 (centres undefined)	/	/	-36	/	/	/
C/C(CC(=O)Nc1cccc2c1CCCC2)=N\NC(=O)Cc1ccccc1	4	-6%	-30	5%	-1	-27%
COc1ccc(Cl)cc1NC(=O)COC(=O)CC(C)(C)CC1=NS(=O)(=O)c2ccccc2N1	/	/	3	/	/	/
CCOC(=O)c1c(-c2ccc(C)cc2)csc1NC(=O)c1nc(SCC)ncc1Cl	/	/	5	/	/	/
CS(=O)(=O)c1ccc(-c2cccc(NC(=O)c3ccco3)c2)nn1	/	11%	-15	19%	/	-3%
CCN(CC)S(=O)(=O)c1cc(C(=O)Nc2cccnc2)ccc1Cl	16	12%	-21	?	5	/
CC(=O)OCC(=O)Nc1c(C)cc(C)cc1C	-9	-18%	-13	10%	0	-10%
COc1cc(C(=O)N/N=C(\Cc2ncc[nH]2)c2ccccc2)cc(OC)c1OC	-14	?	-20	?	-2	-78%
CC(=O)Nc1ccc(NS(=O)(=O)c2ccc3c(c2)oc(=O)n3C)cc1	-4	6%	15	0%	-1	4%
CS(=O)(=O)Nc1ccc(C(=O)Nc2ccccc2Cl)cc1	58	19%	-34	-1%	9	?
CCOC(=O)CNC(=O)CSc1nnc(-c2ccccc2)n1Cc1ccco1	-11	0%	-17	8%	8	12µM*
CCc1cc2c(SCC(=O)c3ccc(Cl)s3)ncnc2s1	12	8%	-25	6%	10	/
O=C(O)CSc1nc2sc3c(c2c(=O)n1-c1ccccc1)CCC3	9	5%	-25	-5%	-4	3%
O=C1CCc2cc(S(=O)(=O)NC3CCCCC3)ccc2N1	/	-22%	0	1%	/	?
CCCC(C)(C)C(=O)N1CCC1(C)C(=O)Nc1ccc(OC)c(OC)c1 (centres undefined)	/	/	-15	/	/	/
